Results on eleven molecules are retold here after ChEMBL document CHEMBL3988442, “University of Dundee, Small-Polar-MMV Screening Library” (2021).

For some of these results: Measured potencies and affinities stand elsewhere.

Common to all, as to parameters: scale not given: direction of the effect not stated beside the values
Test [1] concerns the target Protein translocase subunit SecA (Escherichia coli (strain K12)) (UniProt P10408). The test can be described thus: Assay to Identify E. coli SecA ATPase Inhibitors. Type of test: functional. The settings on record: 30 µM.
In test [2] the target is T1, Ubiquitin-activating enzyme e1, putative (Leishmania donovani (strain BPK282A1)) (UniProt E9BSI1).
T1 sequence (whole entry): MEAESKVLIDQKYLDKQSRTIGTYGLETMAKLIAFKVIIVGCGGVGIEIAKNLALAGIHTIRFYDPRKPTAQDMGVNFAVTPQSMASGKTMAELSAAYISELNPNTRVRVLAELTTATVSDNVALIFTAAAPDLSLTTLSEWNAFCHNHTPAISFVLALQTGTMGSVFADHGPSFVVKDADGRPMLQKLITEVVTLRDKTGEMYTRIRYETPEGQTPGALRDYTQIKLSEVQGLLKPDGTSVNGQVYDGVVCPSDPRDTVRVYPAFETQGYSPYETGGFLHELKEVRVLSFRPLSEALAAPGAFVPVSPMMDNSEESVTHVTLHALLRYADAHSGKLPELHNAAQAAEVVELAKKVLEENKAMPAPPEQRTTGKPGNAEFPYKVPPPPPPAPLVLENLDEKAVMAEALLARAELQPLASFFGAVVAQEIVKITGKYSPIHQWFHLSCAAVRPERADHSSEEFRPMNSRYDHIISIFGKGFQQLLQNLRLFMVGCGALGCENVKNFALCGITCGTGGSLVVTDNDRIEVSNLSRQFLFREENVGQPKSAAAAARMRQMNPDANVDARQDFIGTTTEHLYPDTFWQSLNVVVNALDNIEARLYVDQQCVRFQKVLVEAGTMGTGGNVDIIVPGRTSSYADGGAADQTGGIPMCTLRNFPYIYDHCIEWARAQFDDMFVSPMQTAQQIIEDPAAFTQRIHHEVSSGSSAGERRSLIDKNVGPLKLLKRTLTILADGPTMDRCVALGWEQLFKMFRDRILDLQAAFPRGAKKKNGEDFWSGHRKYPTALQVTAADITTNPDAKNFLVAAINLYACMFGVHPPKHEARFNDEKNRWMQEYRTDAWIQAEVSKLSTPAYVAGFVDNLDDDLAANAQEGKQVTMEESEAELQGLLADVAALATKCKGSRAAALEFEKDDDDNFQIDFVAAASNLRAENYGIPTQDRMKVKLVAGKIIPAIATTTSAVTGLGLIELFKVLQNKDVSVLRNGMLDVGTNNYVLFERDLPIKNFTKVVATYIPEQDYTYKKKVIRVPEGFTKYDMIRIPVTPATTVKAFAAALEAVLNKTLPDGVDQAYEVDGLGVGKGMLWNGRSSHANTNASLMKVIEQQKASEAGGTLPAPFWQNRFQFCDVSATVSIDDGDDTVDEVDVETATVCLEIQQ
The test can be described thus: Leishmania donovani Ubiquitin Activating Enzyme (LdE1). Type of test: functional. The conditions noted are these: 30 µM.

In test [3] the target is AMP-activated protein kinase, AMPK (Homo sapiens) (UniProt P54646+O43741+P54619+Q9UGJ0+Q9Y478+Q13131+Q9UGI9). The test can be described thus: AMP-dependent Kinase enzyme assay. An in vitro enzyme assay that detects ADP turnover that is directly proportional to AMPK activity. This uses naive AMPK that is activated during the assay with MK-8722. Type of test: functional. The settings on record: 30 µM.

The target of test [4] is Sialic acid-binding Ig-like lectin 9 (Homo sapiens) (UniProt Q9Y336). Put plainly: Hs-Siglec9 ALPHAscreen SOP 20170721. The settings on record: 10 µM.
The test system of the next test is Trypanosoma cruzi. The test can be described thus: Trypanosoma cruzi phosphomannomutase and mannose-1-phosphate guanylyltransferase assay. The test is classed as functional. The settings on record: 10 µM.
The target in test [5] is T2, Arginase-2, mitochondrial (Homo sapiens) (UniProt P78540).
T2 sequence (whole entry): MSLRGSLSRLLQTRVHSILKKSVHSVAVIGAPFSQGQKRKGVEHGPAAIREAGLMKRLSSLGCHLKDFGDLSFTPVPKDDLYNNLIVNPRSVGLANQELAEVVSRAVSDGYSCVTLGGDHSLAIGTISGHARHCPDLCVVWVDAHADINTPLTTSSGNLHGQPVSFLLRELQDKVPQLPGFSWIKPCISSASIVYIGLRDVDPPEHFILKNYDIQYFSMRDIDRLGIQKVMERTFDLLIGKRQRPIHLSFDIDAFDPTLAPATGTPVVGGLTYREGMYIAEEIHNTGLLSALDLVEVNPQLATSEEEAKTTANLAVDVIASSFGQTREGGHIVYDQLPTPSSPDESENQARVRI
Put plainly: in vitro enzyme assay to detect the production of urea directly proportional to the activity of Arginase II. Note: in the data most compounds retested in dose-response had high values. Type of test: functional. The settings on record: 33.3 µM.

In test [6] the target is T3, Proteasome subunit beta (Trypanosoma cruzi) (UniProt O96673).
T3 sequence (whole entry): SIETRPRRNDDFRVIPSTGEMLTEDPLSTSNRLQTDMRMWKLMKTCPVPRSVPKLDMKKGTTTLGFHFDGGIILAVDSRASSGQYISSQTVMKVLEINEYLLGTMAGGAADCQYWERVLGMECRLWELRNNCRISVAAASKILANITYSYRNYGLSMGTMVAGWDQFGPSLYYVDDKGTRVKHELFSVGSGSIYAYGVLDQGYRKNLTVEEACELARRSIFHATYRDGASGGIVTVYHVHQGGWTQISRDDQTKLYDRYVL
Put plainly: Trypanosoma cruzi proteasome chymotrypsin-like activity (TcProtChymo) assay. Note: in the data most compounds retested in dose-response had high values. Type of test: functional. The settings on record: 9.37 µM.

The species entered for a further test is Homo sapiens. The test can be described thus: To identify inhibition of the IFN signalling (Jak-Stat) pathway via expression of an eGFP reporter gene under the control of an IFN-stimulated response element (ISRE) containing MxA promoter. The test is classed as functional. The settings on record: 30 µM.
Test [7] has as its target T4, Tyrosyl-tRNA synthetase, putative (Trypanosoma cruzi (strain CL Brener)) (UniProt Q4DSP6).
T4 sequence (whole entry): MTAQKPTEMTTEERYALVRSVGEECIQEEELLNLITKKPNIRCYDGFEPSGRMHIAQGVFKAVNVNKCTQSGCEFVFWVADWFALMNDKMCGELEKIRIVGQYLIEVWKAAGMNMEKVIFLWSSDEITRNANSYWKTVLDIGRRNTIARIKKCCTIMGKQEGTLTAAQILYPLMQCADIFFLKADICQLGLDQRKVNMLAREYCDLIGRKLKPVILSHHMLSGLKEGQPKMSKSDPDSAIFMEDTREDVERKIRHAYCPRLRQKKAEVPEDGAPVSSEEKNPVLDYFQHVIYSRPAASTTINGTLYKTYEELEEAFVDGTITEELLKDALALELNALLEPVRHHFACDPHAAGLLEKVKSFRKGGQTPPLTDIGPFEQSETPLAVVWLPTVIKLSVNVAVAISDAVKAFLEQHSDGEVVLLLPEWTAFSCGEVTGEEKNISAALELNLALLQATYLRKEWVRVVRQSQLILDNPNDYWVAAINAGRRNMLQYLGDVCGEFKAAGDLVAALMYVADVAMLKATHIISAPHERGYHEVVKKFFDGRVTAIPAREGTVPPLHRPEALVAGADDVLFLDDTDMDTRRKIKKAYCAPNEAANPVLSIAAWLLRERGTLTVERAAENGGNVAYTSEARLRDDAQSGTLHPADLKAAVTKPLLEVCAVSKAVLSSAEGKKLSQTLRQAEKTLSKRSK
The test can be described thus: Trypanosoma cruzi tyrosyl tRNA synthetase (TcYRS) _High Tyrosine SOP. Note: in the data most compounds retested in dose-response had high values. The test is classed as functional. The conditions noted are these: 30 µM.

Test [8] has as its target T4, Tyrosyl-tRNA synthetase, putative (Trypanosoma cruzi (strain CL Brener)). The test can be described thus: Trypanosoma cruzi tyrosyl tRNA synthetase (TcYRS) SOP. Type of test: functional. The conditions noted are these: 30 µM.
Test [9] addresses Chromo domain-containing protein 1 (Saccharomyces cerevisiae (strain ATCC 204508 / S288c) (Baker's yeast)) (UniProt P32657). The test can be described thus: ScCHD-1 Enzyme Inhibition Assay. Note: in the data most compounds retested in dose-response had high values. The test is classed as functional. The conditions noted are these: 30 µM.

Chain of Protein translocase subunit SecA (Escherichia coli (strain K12)) (P10408 whole entry): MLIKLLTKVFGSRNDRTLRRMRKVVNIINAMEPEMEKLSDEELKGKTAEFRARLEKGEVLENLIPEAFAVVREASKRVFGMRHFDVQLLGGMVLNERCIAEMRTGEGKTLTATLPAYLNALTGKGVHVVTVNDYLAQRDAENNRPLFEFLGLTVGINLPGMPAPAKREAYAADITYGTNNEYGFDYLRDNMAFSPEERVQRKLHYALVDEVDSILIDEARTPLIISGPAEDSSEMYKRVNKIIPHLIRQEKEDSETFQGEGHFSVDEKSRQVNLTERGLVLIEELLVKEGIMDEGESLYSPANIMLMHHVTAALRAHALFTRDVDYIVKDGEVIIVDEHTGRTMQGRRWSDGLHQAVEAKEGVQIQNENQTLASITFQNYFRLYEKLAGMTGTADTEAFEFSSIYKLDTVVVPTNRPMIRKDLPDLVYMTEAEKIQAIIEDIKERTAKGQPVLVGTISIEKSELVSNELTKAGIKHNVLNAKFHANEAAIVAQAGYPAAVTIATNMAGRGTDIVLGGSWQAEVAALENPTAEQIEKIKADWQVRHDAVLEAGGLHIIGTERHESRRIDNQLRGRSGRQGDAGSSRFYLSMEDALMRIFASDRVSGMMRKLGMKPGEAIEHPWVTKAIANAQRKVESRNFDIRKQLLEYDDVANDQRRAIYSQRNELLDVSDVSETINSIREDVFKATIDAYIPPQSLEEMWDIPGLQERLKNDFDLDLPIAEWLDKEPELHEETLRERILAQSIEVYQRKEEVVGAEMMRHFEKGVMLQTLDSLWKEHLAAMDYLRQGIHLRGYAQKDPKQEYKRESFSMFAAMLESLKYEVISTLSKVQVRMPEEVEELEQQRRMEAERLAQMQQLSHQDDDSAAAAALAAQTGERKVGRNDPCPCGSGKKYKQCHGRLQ
Chain of Sialic acid-binding Ig-like lectin 9 (Homo sapiens) (Q9Y336 whole entry): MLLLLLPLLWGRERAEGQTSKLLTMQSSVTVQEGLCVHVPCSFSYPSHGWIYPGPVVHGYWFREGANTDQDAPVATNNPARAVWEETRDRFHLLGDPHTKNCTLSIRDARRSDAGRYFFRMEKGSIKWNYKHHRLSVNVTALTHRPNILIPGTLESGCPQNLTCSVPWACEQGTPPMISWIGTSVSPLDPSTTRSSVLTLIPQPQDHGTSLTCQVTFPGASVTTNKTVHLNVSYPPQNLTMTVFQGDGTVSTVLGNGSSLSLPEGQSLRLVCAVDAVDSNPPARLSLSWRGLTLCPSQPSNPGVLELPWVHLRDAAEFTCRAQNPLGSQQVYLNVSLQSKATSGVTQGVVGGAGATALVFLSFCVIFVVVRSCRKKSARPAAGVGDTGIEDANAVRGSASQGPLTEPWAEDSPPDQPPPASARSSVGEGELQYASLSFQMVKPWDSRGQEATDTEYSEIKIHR
Chain of Chromo domain-containing protein 1 (Saccharomyces cerevisiae (strain ATCC 204508 / S288c) (Baker's yeast)) (P32657 whole entry, the tested form may be a part): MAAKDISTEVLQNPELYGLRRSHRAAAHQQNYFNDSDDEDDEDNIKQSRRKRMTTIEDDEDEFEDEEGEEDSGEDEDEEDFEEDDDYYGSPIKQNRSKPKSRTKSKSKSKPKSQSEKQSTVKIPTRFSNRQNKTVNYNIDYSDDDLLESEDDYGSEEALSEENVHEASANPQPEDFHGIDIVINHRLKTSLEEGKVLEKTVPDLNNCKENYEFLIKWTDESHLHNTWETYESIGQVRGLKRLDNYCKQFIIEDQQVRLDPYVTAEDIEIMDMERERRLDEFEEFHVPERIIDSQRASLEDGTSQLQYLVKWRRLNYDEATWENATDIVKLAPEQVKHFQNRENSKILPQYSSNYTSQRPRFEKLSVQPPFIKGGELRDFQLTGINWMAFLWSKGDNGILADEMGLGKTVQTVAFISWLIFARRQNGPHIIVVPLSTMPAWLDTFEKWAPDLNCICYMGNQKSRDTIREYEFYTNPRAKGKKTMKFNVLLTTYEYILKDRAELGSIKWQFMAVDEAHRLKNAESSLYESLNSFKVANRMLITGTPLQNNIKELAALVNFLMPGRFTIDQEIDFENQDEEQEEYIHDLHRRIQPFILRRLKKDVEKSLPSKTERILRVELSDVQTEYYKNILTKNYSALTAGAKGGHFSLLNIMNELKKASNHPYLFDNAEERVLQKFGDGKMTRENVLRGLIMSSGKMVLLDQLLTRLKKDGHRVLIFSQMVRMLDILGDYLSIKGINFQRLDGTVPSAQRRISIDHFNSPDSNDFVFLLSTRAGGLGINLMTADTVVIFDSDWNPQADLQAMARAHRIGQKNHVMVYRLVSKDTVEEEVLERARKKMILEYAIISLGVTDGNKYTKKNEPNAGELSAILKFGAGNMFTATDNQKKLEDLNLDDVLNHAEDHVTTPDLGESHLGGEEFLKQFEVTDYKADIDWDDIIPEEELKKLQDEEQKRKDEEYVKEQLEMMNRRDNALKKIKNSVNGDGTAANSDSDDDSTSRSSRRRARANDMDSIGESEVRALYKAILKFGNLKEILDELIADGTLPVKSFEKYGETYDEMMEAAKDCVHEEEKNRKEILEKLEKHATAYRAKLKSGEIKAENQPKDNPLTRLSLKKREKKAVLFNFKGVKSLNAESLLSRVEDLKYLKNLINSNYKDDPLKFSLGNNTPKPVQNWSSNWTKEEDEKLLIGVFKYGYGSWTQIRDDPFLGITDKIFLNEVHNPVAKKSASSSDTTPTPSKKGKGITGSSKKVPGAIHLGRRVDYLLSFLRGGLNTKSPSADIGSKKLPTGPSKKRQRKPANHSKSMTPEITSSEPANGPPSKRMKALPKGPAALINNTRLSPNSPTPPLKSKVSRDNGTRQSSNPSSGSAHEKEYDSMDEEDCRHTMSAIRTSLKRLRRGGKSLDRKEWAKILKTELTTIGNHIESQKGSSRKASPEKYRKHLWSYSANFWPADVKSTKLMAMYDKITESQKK

Take `N#CC1(C(=O)NCCCNc2ccc(C(F)(F)F)cn2)CCCC1`: the Percent Effect in test [1] is 0.186%; in [2] it was -2.63%; in [3], 6.89%; in [4], 5.29%; with Trypanosoma cruzi it was 0.376%; in [5], 1.53%. Besides, the Percent Effect in test [6] was 7.18%; in the test filed under Homo sapiens it was 23%; in [7], 2.45%; in test [8], 4.88%; in test [9], -0.995%.

Consider `Cc1cc(C)c(CNC(=O)NCC(O)COc2ccccc2)c(=O)[nH]1` (stereo unspecified), for which the Percent Effect was -9.63% in [1]; 7.89% in test [2]; 4.9% in test [3]; 1.32% in [4]; -0.84% in the test on Trypanosoma cruzi; -0.719% in test [5]. The Percent Effect in test [6] was -1.1%; in the test listed under Homo sapiens, 12%; in [7], 1.48%; in [8], -1.24%; in [9], -2.07%.

For the molecule `Cc1ccc(CN2CCc3c(C(=O)N(C)C)nn(C)c3C2)s1`, the Percent Effect in [1] is -1.04%; in test [2], 8.22%; in test [3] it was -3.87%; in test [4], 6.86%; in the test with Trypanosoma cruzi, 5.95%; in [5] it was 0%. In addition, the Percent Effect in [6] is 18.6%; in the test filed under Homo sapiens it was 6.25%; in test [7], 8.33%; in test [8] it was 11.1%; in test [9] it was -4.79%.

For `O=C(NCCC1CCCO1)c1ccccc1N1CCOCC1` (stereo unspecified), the Percent Effect in test [1] is -4.55%; in [2], 2.74%; in test [3], -1.11%; in [4], 12.4%; with Trypanosoma cruzi it was 4.56%; in test [5] it was -5.99%. Besides, the Percent Effect in test [6] was 10.7%; in the test filed under Homo sapiens, 8.12%; in [7] it was 10.4%; in [8], 18.5%; in test [9] it was -2.02%.

Regarding `CN(C)c1cncc(C2CCN(C(=O)CO)CC2)n1`, the Percent Effect in [1] is -3.4%; in [2], 6.76%; in test [3], 7.38%; in test [4], 5.95%; in the test with Trypanosoma cruzi it was 0.198%; in [5], 2.55%. Also, the Percent Effect was 10.8% in test [6]; 22% in the test filed under Homo sapiens; 4.3% in test [7]; 9.09% in test [8]; -10.6% in test [9].

`O=C(Cc1ccccn1)N1CCc2nc(-c3cnccn3)nc(O)c2C1`: the Percent Effect in test [1] is -2.77%; in [2], 12.2%; in [3] it was 8.84%; in test [4] it was -3.28%; with Trypanosoma cruzi, 0.593%; in test [5], 3.48%. Besides, the Percent Effect in test [6] was 12.6%; in the test filed under Homo sapiens it was 9.22%; in test [7], 4.3%; in test [8] it was 9.09%; in test [9], -9.74%.

Consider `CCOc1ccccc1-c1noc(CN2CCCC(O)C2)n1` (stereo unspecified), for which the Percent Effect in [1] was -8.22%; in test [2], 0%; in [3], -0.175%; in test [4], -2.29%; in the test with Trypanosoma cruzi it was 7.54%; in [5], -1.47%. For the same molecule, the Percent Effect in test [6] was 1.54%; in the test filed under Homo sapiens, -2.84%; in test [7], 0.952%; in test [8], 7.06%; in [9], -13.3%.

For the molecule `COc1cc(CN(C)C(=O)Cc2c(C)nn(C)c2C)ccc1OC(F)F`, the Percent Effect in test [1] is 3.46%; in [2] it was -9.72%; in test [3] it was -6.03%; in test [4], -7.7%; in the test with Trypanosoma cruzi, -5.15%; in test [5], 3.09%. The Percent Effect in [6] came out at 20.2%; in the test listed under Homo sapiens, 55.5%; in test [7], 5.26%; in [8], 10.3%; in test [9], 0.343%.

For the molecule `COc1nc(C)cc(C)c1CNC(=O)N(C)Cc1cnn(C)c1`, the Percent Effect in [1] is -2.85%; in test [2] it was 10.8%; in test [3], -7.89%; in test [4], 7.05%; in the test with Trypanosoma cruzi, 2.32%; in test [5], -2.4%. Besides, the Percent Effect in test [6] is 6.28%; in the test filed under Homo sapiens, 4.87%; in test [7] it was 3.96%; in [8], 15.8%; in test [9], -6.86%.

Regarding `Cc1cc(C(=O)N2CCc3nnc(N)cc3C2)c(C)n1C1CC1`, the Percent Effect in test [1] is -4.88%; in test [2], 8.86%; in [3] it was -10.1%; in [4], 0.435%; with Trypanosoma cruzi it was -1.95%; in test [5], -3.23%. For the same molecule, the Percent Effect was 20.1% in test [6]; 2.81% in the test filed under Homo sapiens; 7.29% in [7]; 17.7% in test [8]; -16.9% in test [9].

Consider `CCN1CCN(CC(O)c2ccc(OC(F)(F)F)cc2)CC1` (stereo unspecified), for which the Percent Effect in test [1] was -9.59%; in test [2] it was 16.2%; in test [3] it was -17.6%; in test [4] it was 27.4%; in the test with Trypanosoma cruzi it was 9.34%; in test [5], -19.6%. The Percent Effect in test [6] is 9.73%; in the test filed under Homo sapiens, 0.571%; in test [7] it was 6.4%; in test [8], 18.5%; in test [9], -20.3%.
